Measured values: paper PMC5540273 (PLoS ONE, 2017)
“And” between values parts separate entries of the source, which are not always exact repeats. Equal values may be shown once. Read-outs that look alike come from different tables or passages of the source.

Experiments:
ACVR2B = settings: n = 1
ACVRL1 = settings: concentration: 1 μM, replicates: in singlicate; n = 1
ADCK3 = test system: T1, ADCK3; settings: n = 1
T1 construct: gene CABC1

ADCK4 = settings: n = 1
AKT1 = settings: concentration: 1 μM, replicates: in singlicate; n = 1
AKT2 = settings: n = 1
AKT3 = settings: concentration: 1 μM, replicates: in singlicate; n = 1
ALK = settings: n = 1
AMPK-alpha1 = test system: T2, AMPK-alpha1; settings: n = 1
T2 construct: gene PRKAA1

AMPK-alpha2 = test system: T3, AMPK-alpha2; settings: n = 1
T3 construct: gene PRKAA2

ANKK1 = settings: n = 1
ARK5 = test system: T4, ARK5; settings: n = 1
T4 construct: gene NUAK1

ASK1 = test system: T5, ASK1; settings: n = 1
T5 construct: gene MAP3K5

ASK2 = test system: T6, ASK2; settings: n = 1
T6 construct: gene MAP3K6

AURKA = settings: n = 1
AURKB = settings: n = 1
AURKC = settings: n = 1
AXL = settings: n = 1
BIKE = test system: T7, BIKE; settings: n = 1
T7 construct: gene BMP2K

BLK = settings: n = 1
[1] = concentration: 1 μM, replicates: in singlicate
[2] = concentration: 1 μM,replicates: in singlicate, 1 µM
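Note: KINOMEscan kinase panel screen.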

Question: With `Cc1ccc(NC(=O)Nc2cccc(Cl)c2)cc1-c1ccc(C(=O)Nc2ccncc2)cc1` [GSK1398468] as the compound, how does the “%Inh” value (ACVR2B; [1]) read?
Answer: 1%

Question: What about the “%Inh” value (ACVRL1) of the same compound?
Answer: 0%

Question: What about the “%Inh” value (ADCK3; [1]) of the same compound?
Answer: 5%

Question: What about the “%Inh” value (ADCK4; [1]) of the same compound?
Answer: 34%

Question: What about the “%Inh” value (AKT1) of the same compound?
Answer: 0%

Question: What about the “%Inh” value (AKT2; [1]) of the same compound?
Answer: 8%

Question: And the “%Inh” value (AKT3)?
Answer: 0%

Question: And the “%Inh” value (ALK; [1])?
Answer: 20%

Question: And the “%Inh” value (AMPK-alpha1; [1])?
Answer: 7%

Question: What about the “%Inh” value (AMPK-alpha2; [1]) of the same compound?
Answer: 13%

Question: What about the “%Inh” value (ANKK1; [1]) of the same compound?
Answer: 17%

Question: And the “%Inh” value (ARK5; [1])?
Answer: 6%

Question: What about the “%Inh” value (ASK1; [1]) of the same compound?
Answer: 2%

Question: What about the “%Inh” value (ASK2; [1]) of the same compound?
Answer: 0%

Question: And the “%Inh” value (AURKA; [1])?
Answer: 15%

Question: And the “%Inh” value (AURKB; [1])?
Answer: 14%

Question: What about the “%Inh” value (AURKC; [1]) of the same compound?
Answer: 44%

Question: And the “%Inh” value (AXL; [1])?
Answer: 0%

Question: What about the “%Inh” value (BIKE; [1]) of the same compound?
Answer: 29%

Question: What about the “%Inh” value (BLK; [1]) of the same compound?
Answer: 0%

Question: Which “%Inh” value (ACVR2B; [1]) does the source give for `COc1ccc(CNC(=O)NC2CCN(c3ccnc(Nc4cc(OC)c(OC)c(OC)c4)n3)C2)cc1` (centres unmarked) [GSK1379748] here?
Answer: 0%

Question: And the “%Inh” value (ACVRL1)?
Answer: 0%

Question: And the “%Inh” value (ADCK3; [1])?
Answer: 24%

Question: What about the “%Inh” value (ADCK4; [1]) of the same compound?
Answer: 76%

Question: What about the “%Inh” value (AKT1) of the same compound?
Answer: 0%

Question: And the “%Inh” value (AKT2; [1])?
Answer: 0%

Question: And the “%Inh” value (AKT3)?
Answer: 0%

Question: What about the “%Inh” value (ALK; [1]) of the same compound?
Answer: 27%

Question: What about the “%Inh” value (AMPK-alpha1; [1]) of the same compound?
Answer: 10%

Question: And the “%Inh” value (AMPK-alpha2; [1])?
Answer: 0%

Question: What about the “%Inh” value (ANKK1; [1]) of the same compound?
Answer: 33%

Question: And the “%Inh” value (ARK5; [1])?
Answer: 25%

Question: What about the “%Inh” value (ASK1; [1]) of the same compound?
Answer: 0%

Question: And the “%Inh” value (ASK2; [1])?
Answer: 12%

Question: What about the “%Inh” value (AURKA; [1]) of the same compound?
Answer: 79%

Question: And the “%Inh” value (AURKB; [1])?
Answer: 84%

Question: What about the “%Inh” value (AURKC; [1]) of the same compound?
Answer: 60%

Question: What about the “%Inh” value (AXL; [1]) of the same compound?
Answer: 8%

Question: And the “%Inh” value (BIKE; [1])?
Answer: 25%

Question: What about the “%Inh” value (BLK; [1]) of the same compound?
Answer: 0%

Question: How did the “%Inh” value (ACVR2B; [1]) turn out when `Cc1cc(-c2ccc3c(c2)CC[C@@H](N[C@@H](C)c2ccccc2)C3)cnc1N.Cl` [GW412617] was run?
Answer: 0%

Question: And the “%Inh” value (ACVRL1)?
Answer: 37%

Question: And the “%Inh” value (ADCK3; [1])?
Answer: 41%

Question: What about the “%Inh” value (ADCK4; [1]) of the same compound?
Answer: 1%

Question: And the “%Inh” value (AKT1)?
Answer: 0%

Question: And the “%Inh” value (AKT2; [1])?
Answer: 27%

Question: And the “%Inh” value (AKT3)?
Answer: 14%

Question: And the “%Inh” value (ALK; [1])?
Answer: 52%

Question: And the “%Inh” value (AMPK-alpha1; [1])?
Answer: 2%

Question: And the “%Inh” value (AMPK-alpha2; [1])?
Answer: 20%

Question: What about the “%Inh” value (ANKK1; [1]) of the same compound?
Answer: 69%

Question: And the “%Inh” value (ARK5; [1])?
Answer: 13%

Question: What about the “%Inh” value (ASK1; [1]) of the same compound?
Answer: 33%

Question: And the “%Inh” value (ASK2; [1])?
Answer: 0%

Question: And the “%Inh” value (AURKA; [1])?
Answer: 0%

Question: What about the “%Inh” value (AURKB; [1]) of the same compound?
Answer: 35%

Question: What about the “%Inh” value (AURKC; [1]) of the same compound?
Answer: 26%

Question: And the “%Inh” value (AXL; [1])?
Answer: 33%

Question: What about the “%Inh” value (BIKE; [1]) of the same compound?
Answer: 40%

Question: What about the “%Inh” value (BLK; [1]) of the same compound?
Answer: 13%

Question: Which “%Inh” value (ACVR2B; [1]) does the source give for `NC(=O)c1nnc2ccccc2c1N` here?
Answer: 24%

Question: And the “%Inh” value (ACVRL1)?
Answer: 0%

Question: And the “%Inh” value (ADCK3; [1])?
Answer: 81%

Question: And the “%Inh” value (ADCK4; [1])?
Answer: 1%

Question: And the “%Inh” value (AKT1)?
Answer: 7%

Question: And the “%Inh” value (AKT2; [1])?
Answer: 0%

Question: What about the “%Inh” value (AKT3) of the same compound?
Answer: 0%

Question: And the “%Inh” value (ALK; [1])?
Answer: 24%

Question: And the “%Inh” value (AMPK-alpha1; [1])?
Answer: 25%

Question: And the “%Inh” value (AMPK-alpha2; [1])?
Answer: 6%

Question: What about the “%Inh” value (ANKK1; [1]) of the same compound?
Answer: 34%

Question: What about the “%Inh” value (ARK5; [1]) of the same compound?
Answer: 0%

Question: And the “%Inh” value (ASK1; [1])?
Answer: 20%

Question: What about the “%Inh” value (ASK2; [1]) of the same compound?
Answer: 40%

Question: What about the “%Inh” value (AURKA; [1]) of the same compound?
Answer: 0%

Question: What about the “%Inh” value (AURKB; [1]) of the same compound?
Answer: 32%

Question: And the “%Inh” value (AURKC; [1])?
Answer: 40%

Question: What about the “%Inh” value (AXL; [1]) of the same compound?
Answer: 19%

Question: What about the “%Inh” value (BIKE; [1]) of the same compound?
Answer: 51%

Question: What about the “%Inh” value (BLK; [1]) of the same compound?
Answer: 0%

Question: What does the source list for `O=C(O)COc1ncnc2cc(-c3ccc4[nH]ncc4c3)sc12`?
Answer: %Inh (ACVR2B; [1]): 0%; %Inh (ACVRL1): 6%; %Inh (ADCK3; [1]): 0%; %Inh (ADCK4; [1]): 0%; %Inh (AKT1): 0%; %Inh (AKT2; [1]): 22%; %Inh (AKT3): 17%; %Inh (ALK; [1]): 0%; %Inh (AMPK-alpha1; [1]): 13%; %Inh (AMPK-alpha2; [1]): 18%; %Inh (ANKK1; [1]): 12%; %Inh (ARK5; [1]): 0%; %Inh (ASK1; [1]): 0%; %Inh (ASK2; [1]): 0%; %Inh (AURKA; [1]): 45%; %Inh (AURKB; [1]): 28%; %Inh (AURKC; [1]): 0%; %Inh (AXL; [1]): 21%; %Inh (BIKE; [1]): 0%; %Inh (BLK; [1]): 1%

Question: Which results are given for `Cn1ccc2ncnc(Oc3ccc(Nc4nc5ccccc5[nH]4)cc3)c21`?
Answer: %Inh (ACVR2B; [1]): 0%; %Inh (ACVRL1): 0%; %Inh (ADCK3; [1]): 0%; %Inh (ADCK4; [1]): 0%; %Inh (AKT1): 0%; %Inh (AKT2; [1]): 16%; %Inh (AKT3): 0%; %Inh (ALK; [1]): 0%; %Inh (AMPK-alpha1; [1]): 7%; %Inh (AMPK-alpha2; [1]): 0%; %Inh (ANKK1; [1]): 0%; %Inh (ARK5; [1]): 14%; %Inh (ASK1; [1]): 0%; %Inh (ASK2; [1]): 0%; %Inh (AURKA; [1]): 0%; %Inh (AURKB; [1]): 95.2%; %Inh (AURKC; [1]): 3%; %Inh (AXL; [1]): 0%; %Inh (BIKE; [1]): 0%; %Inh (BLK; [1]): 0%

Question: What does the source list for `CSc1nn2c(=O)cc(N3CCOCC3)nc2n1Cc1cccc(C(F)(F)F)c1C` [GSK2363608]?
Answer: %Inh (ACVR2B; [2]): 3% and 0%; %Inh (ACVRL1): 0%; %Inh (ADCK3; [2]): 5% and 0%; %Inh (ADCK4; [2]): 31% and 22%; %Inh (AKT1): 0%; %Inh (AKT2; [2]): 9% and 13%; %Inh (AKT3): 0%; %Inh (ALK; [2]): 23% and 31%; %Inh (AMPK-alpha1; [2]): 0% and 2%; %Inh (AMPK-alpha2; [2]): 14% and 0%; %Inh (ANKK1; [2]): 0% and 10%; %Inh (ARK5; [2]): 13% and 8%; %Inh (ASK1; [2]): 14% and 0%; %Inh (ASK2; [2]): 86% and 7%; %Inh (AURKA; [2]): 0% and 1%; %Inh (AURKB; [2]): 0% and 29%; %Inh (AURKC; [2]): 24% and 0%; %Inh (AXL; [2]): 3% and 4%; %Inh (BIKE; [2]): 20% and 0%; %Inh (BLK; [2]): 8% and 9%
